Source: PubChem BioAssay (EPA / NIEHS)
“And” between values parts separate entries of the source, which are not always exact repeats. Equal entries are not always repeated. More than one record can exist for a structure, and the calls need not agree. The source made the active and inactive calls. Rule for the calls: active = hit-call score of the fitted dose curve at least 0.9, where 1 is the maximum; inactive = score below 0.9.

Legend:
Conditions in all cases: primary human HUVEC with PBMC; actives raise or lower the signal
[1] = read-out: Monocyte Chemoattractant Protein-1 (MCP1), CCL2 (gene 6347); assay: BSK_LPS_MCP1: BioMAP Diversity Plus: LPS Assay for Monocyte Chemoattractant Protein-1 (MCP1) Biomarker Activity (AID 2283081);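 for AC50: secreted MCP-1 protein quantified by ELISA in culture supernatant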
In short: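 Values derive from bidirectional fitting against DMSO of ELISA-measured MCP-1 in a human primary endothelial and mononuclear cell co-culture, 24 h after chemical addition under LPS activation.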

[2] = BSK_LPS_PGE2: BioMAP Diversity Plus: LPS Assay for Prostaglandin E2 (PGE2) Biomarker Activity (AID 2283082);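 for AC50: secreted prostaglandin E2 measured by ELISA in LPS-stimulated co-culture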
In short: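 ELISA read-out of PGE2 from human umbilical vein endothelial cells co-cultured with peripheral blood mononuclear cells under LPS, 24 h post-dose. Gain or loss of signal scored relative to DMSO baseline.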

[3] = read-out: Macrophage colony-stimulating factor (MCSF), CSF1 (gene 1435); assay: BSK_LPS_MCSF: BioMAP Diversity Plus: LPS Assay for Macrophage colony-stimulating factor (MCSF) Biomarker Activity (AID 2283083)
In short: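 Bidirectional fit versus DMSO of ELISA-measured M-CSF in co-cultured human umbilical vein endothelial cells and PBMC, sampled 24 h after dosing.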

[4] = read-out: Tissue Factor, F3 (gene 2152); assay: BSK_LPS_TissueFactor: BioMAP Diversity Plus: LPS Assay for Tissue Factor Biomarker Activity (AID 2283084)
In short: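 Read-out: CD142 ELISA, 24 h. System: LPS-driven human endothelial/PBMC co-culture. Analysis: up- or down-signal fitted against DMSO.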

[5] = read-out: Tumor necrosis factor (Homo sapiens) (UniProt P01375); assay: BSK_LPS_TNFa: BioMAP Diversity Plus: LPS Assay for Tumour Necrosis Factor alpha (TNFa) Biomarker Activity (AID 2283085);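 for AC50: TNFa protein level quantified by ELISA in the co-culture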
In short: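 HUVEC/PBMC co-culture, LPS-stimulated; 24 h post-dose; TNFa by ELISA; gain or loss of signal fitted bidirectionally vs DMSO baseline.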

[6] = read-out: Vascular cell adhesion molecule 1 (VCAM1), VCAM1 (gene 7412); assay: BSK_LPS_VCAM1: BioMAP Diversity Plus: LPS Assay for Vascular cell adhesion molecule 1 (VCAM1) Biomarker Activity (AID 2283086)
In short: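 ELISA read-out of VCAM-1 at 24 h post-dosing in an LPS-driven HUVEC/PBMC primary human co-culture; gain or loss of signal fitted bidirectionally against DMSO baseline. Cytotoxicity tracked in parallel cultures by SRB total-protein staining.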

CD38, CD38 (gene 952) = assay: BSK_SAg_CD38: BioMAP Diversity Plus: SAg Assay for CD38 Biomarker Activity (AID 2283087)
In short: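 Measures CD38 on a human endothelial/PBMC co-culture driven by SEB and TSST-1, 24 h after compound exposure, using ELISA with fluorescence detection; DMSO defines baseline for bidirectional curve fitting.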

CD69, CD69 (gene 969) = assay: BSK_SAg_CD69: BioMAP Diversity Plus: SAg Assay for CD69 Biomarker Activity (AID 2283089);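 for AC50: cell surface CD69 protein quantified by ELISA with fluorescence detection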
In short: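 ELISA, fluorescence read-out: CD69 on human umbilical vein endothelial cell + PBMC co-culture, 24 h post-dosing. Gain or loss of signal fitted bidirectionally against DMSO baseline.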

[7] = read-out: Monocyte Chemoattractant Protein-1 (MCP1), CCL2 (gene 6347); assay: BSK_SAg_MCP1: BioMAP Diversity Plus: SAg Assay for Monocyte Chemoattractant Protein-1 (MCP1) Biomarker Activity (AID 2283090)
In short: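 Values derive from bidirectional fitting of ELISA-measured MCP1 against DMSO controls. Readings were taken 24 h after dosing human vascular endothelial cells co-cultured with peripheral blood mononuclear cells under superantigen stimulation.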

CD40, CD40 (gene 958) = assay: BSK_SAg_CD40: BioMAP Diversity Plus: SAg Assay for CD40 Biomarker Activity (AID 2283088)
In short: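 Endpoint derived by fitting increases or decreases versus DMSO controls. CD40 is detected by fluorescence ELISA in a human vascular co-culture of endothelium and PBMC at 24 h.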

Measured: AC50

Tumor necrosis factor (Homo sapiens), sequence (P01375 whole entry, looked up): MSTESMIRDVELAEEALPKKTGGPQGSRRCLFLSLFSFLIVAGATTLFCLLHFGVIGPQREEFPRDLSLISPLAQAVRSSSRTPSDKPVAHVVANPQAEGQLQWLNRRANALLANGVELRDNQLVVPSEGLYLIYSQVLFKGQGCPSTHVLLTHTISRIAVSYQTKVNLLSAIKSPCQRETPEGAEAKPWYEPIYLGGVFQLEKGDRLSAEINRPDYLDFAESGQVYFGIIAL

COC(=O)C(C)Oc1ccc(Oc2ccc(Cl)cc2Cl)cc1 (stereo not drawn)
inactive: [1] | [3] | [4] | [5] | [6] | CD38, CD38 (gene 952) | CD69, CD69 (gene 969) | [7]
active: [1] 28.9 µM | [2] 11.4 µM and 12 µM and 23.5 µM | CD38, CD38 (gene 952) 10.9 µM | [7] 20 µM

C=CCC1=C(C)[C@@H](OC(=O)[C@@H]2[C@@H](C=C(C)C)C2(C)C)CC1=O
active: [1] 32.1 µM | [2] 4.92 µM | [3] 26.9 µM | [5] 36.5 µM | [6] 29.2 µM | CD38, CD38 (gene 952) 33.1 µM | CD40, CD40 (gene 958) 38.7 µM | CD69, CD69 (gene 969) 36.5 µM | [7] 33.2 µM
inactive: [4]

CN(C)C(=S)SSC(=S)N(C)C
active: [1] 27.1 µM | [2] 4.51 µM | [3] 14.8 µM | [4] 14.5 µM | [5] 13.8 µM | [6] 24.6 µM | CD38, CD38 (gene 952) 26.8 µM | CD40, CD40 (gene 958) 28 µM | CD69, CD69 (gene 969) 28.3 µM | [7] 28.7 µM

C=CCC1=C(C)C(OC(=O)C2C(C=C(C)C)C2(C)C)CC1=O (stereo not drawn)
inactive: [2] | [4]
active: [1] 35.7 µM [middle of 4 runs] | [2] 33.7 µM and 5.54 µM | [3] 24.4 µM [middle of 4 runs] | [4] 33.8 µM and 31.9 µM | [5] 34.3 µM [middle of 4 runs] | [6] 31 µM [middle of 4 runs] | CD38, CD38 (gene 952) 30.5 µM and 34.3 µM and 31.6 µM | CD69, CD69 (gene 969) 30.1 µM [middle of 4 runs] | [7] 34.9 µM [middle of 4 runs]

C=CC1(C)OC(=O)N(c2cc(Cl)cc(Cl)c2)C1=O (stereo not drawn)
inactive: [1] | [2] | [3] | [4] | [5] | [6] | CD38, CD38 (gene 952) | CD40, CD40 (gene 958) | CD69, CD69 (gene 969) | [7]

COc1ccc(C(c2ccc(OC)cc2)C(Cl)(Cl)Cl)cc1
active: [1] 29.7 µM | [3] 20 µM | [5] 12.2 µM | [6] 20 µM | CD38, CD38 (gene 952) 14.9 µM | CD40, CD40 (gene 958) 15.3 µM | CD69, CD69 (gene 969) 25.4 µM | [7] 27.1 µM
inactive: [2] | [4]

Cc1cc(Cl)ccc1OCC(=O)O
inactive: [1] | [2] | [3] | [4] | [5] | [6] | CD38, CD38 (gene 952) | CD40, CD40 (gene 958) | CD69, CD69 (gene 969) | [7]

COP(=S)(OC)Oc1nc(Cl)c(Cl)cc1Cl
inactive: [3] | CD38, CD38 (gene 952) | CD69, CD69 (gene 969) | [7]
active: [1] 30.4 µM | [2] 26.7 µM | [4] 25.3 µM | [5] 27.8 µM | [6] 26.4 µM

CO/C=C(/C(=O)OC)c1ccccc1Oc1cc(Oc2ccccc2C#N)ncn1
inactive: [2] | [4] | [5] | [6] | [7]
active: [1] 27.1 µM [middle of 4 runs] | [2] 9.64 µM | [3] 24.5 µM [middle of 4 runs] | [4] 35.3 µM | [5] 15.5 µM | [6] 11 µM and 8.26 µM and 19.7 µM | CD38, CD38 (gene 952) 20 µM [middle of 4 runs] | CD40, CD40 (gene 958) 20.6 µM [middle of 4 runs] | CD69, CD69 (gene 969) 12.3 µM [middle of 4 runs] | [7] 26.6 µM and 25.4 µM

COC(=O)N(OC)c1ccccc1COc1ccn(-c2ccc(Cl)cc2)n1
active: [1] 9.04 µM | [2] 0.215 µM | [3] 14.1 µM | [5] 9.8 µM | [6] 13 µM | CD38, CD38 (gene 952) 5.43 µM | CD69, CD69 (gene 969) 3.97 µM | [7] 4.97 µM
inactive: [4]

CCNc1nc(Cl)nc(NC(C)C)n1
inactive: [1] | [2] | [3] | [4] | [6] | CD38, CD38 (gene 952) | CD40, CD40 (gene 958) | CD69, CD69 (gene 969) | [7]
active: [5] 6.09 µM

N#CC(CCc1ccc(Cl)cc1)(Cn1cncn1)c1ccccc1 (stereo not drawn)
active: [2] 3.75 µM
inactive: [1] | [3] | [4] | [5] | [6] | CD38, CD38 (gene 952) | CD40, CD40 (gene 958) | CD69, CD69 (gene 969) | [7]

O=C(O)COc1nc(Cl)c(Cl)cc1Cl
active: [5] 27.8 µM
inactive: [1] | [2] | [3] | [4] | [6] | CD38, CD38 (gene 952) | CD69, CD69 (gene 969) | [7]

COP(N)(=O)SC (stereo not drawn)
inactive: [1] | [3] | [4] | [5] | [6] | CD38, CD38 (gene 952) | CD40, CD40 (gene 958) | CD69, CD69 (gene 969) | [7]
active: [2] 20 µM

CCc1nn(C)c(C(=O)NCc2ccc(C(C)(C)C)cc2)c1Cl
active: [1] 29.4 µM | [2] 3.97 µM | [3] 13.4 µM | [4] 20 µM | [5] 20.8 µM | [6] 19.4 µM | CD38, CD38 (gene 952) 15.8 µM | CD69, CD69 (gene 969) 3.99 µM | [7] 20 µM

CC1COC(Cn2cncn2)(c2ccc(Oc3ccc(Cl)cc3)cc2Cl)O1 (stereo not drawn)
active: [1] 31.7 µM | [2] 0.172 µM | [3] 27.6 µM | [4] 30.2 µM | [5] 31.5 µM | [6] 29.7 µM | CD38, CD38 (gene 952) 19.4 µM | CD40, CD40 (gene 958) 18.4 µM | CD69, CD69 (gene 969) 18.8 µM | [7] 23.8 µM

CCCN(CCC)c1c([N+](=O)[O-])cc(S(N)(=O)=O)cc1[N+](=O)[O-]
inactive: [1] | [2] | [4] | [5]
active: [1] 37.8 µM and 35.1 µM and 33 µM | [2] 34.7 µM | [3] 32.3 µM [middle of 4 runs] | [4] 34.3 µM and 38.1 µM and 32.8 µM | [5] 33.6 µM and 32.2 µM | [6] 34.6 µM [middle of 4 runs] | CD38, CD38 (gene 952) 38.7 µM [middle of 4 runs] | CD69, CD69 (gene 969) 32.6 µM [middle of 4 runs] | [7] 34.8 µM [middle of 4 runs]

O=C(Nc1ccccc1)Nc1ccnc(Cl)c1
inactive: [3] | [4] | [6] | CD38, CD38 (gene 952) | [7]
active: [1] 9.85 µM | [2] 6.08 µM | [5] 31.1 µM | CD69, CD69 (gene 969) 20 µM

CCNc1nc(Cl)nc(NCC)n1
active: [5] 8.37 µM
inactive: [1] | [2] | [3] | [4] | [6] | CD38, CD38 (gene 952) | CD69, CD69 (gene 969) | [7]

CCOC(=O)C(Cl)Cc1cc(-n2nc(C)n(C(F)F)c2=O)c(F)cc1Cl (stereo not drawn)
inactive: [1] | [2] | [3] | [4] | [5] | [6] | CD38, CD38 (gene 952) | CD69, CD69 (gene 969) | [7]

CCON=C(CC)C1=C(O)CC(c2c(C)cc(C)cc2C)CC1=O (stereo not drawn)
inactive: [1] | [3] | [4] | [5] | [6] | CD38, CD38 (gene 952) | CD69, CD69 (gene 969) | [7]
active: [2] 20 µM

COC(=O)c1ccccc1C(=O)OC
inactive: [1] | [2] | [3] | [4] | [5] | [6] | CD38, CD38 (gene 952) | CD40, CD40 (gene 958) | CD69, CD69 (gene 969) | [7]

CC(C)(C)c1ccc(CSc2cnn(C(C)(C)C)c(=O)c2Cl)cc1
inactive: [2] | [4] | [5]
active: [1] 5.45 µM | [3] 9.19 µM | [6] 15.8 µM | CD38, CD38 (gene 952) 2.4 µM | CD40, CD40 (gene 958) 4.43 µM | CD69, CD69 (gene 969) 1.43 µM | [7] 1.11 µM

CC(Oc1ccc(Cl)cc1Cl)C(=O)O (stereo not drawn)
inactive: [1] | [2] | [3] | [4] | [5] | [6] | CD38, CD38 (gene 952) | CD40, CD40 (gene 958) | CD69, CD69 (gene 969) | [7]

CCCCNC(=O)OCC#CI
inactive: [2]
active: [1] 30.9 µM and 16.6 µM | [2] 36 µM | [3] 20 µM and 17.1 µM | [4] 15.6 µM and 13.7 µM | [5] 13.2 µM and 12.3 µM | [6] 24.9 µM and 27.1 µM | CD38, CD38 (gene 952) 21.4 µM and 17.4 µM | CD69, CD69 (gene 969) 21.9 µM and 15.5 µM | [7] 29.2 µM and 26.1 µM
